Laboratory results taken from PubChem BioAssay (EPA / NIEHS).
Calls of active or inactive are those of the source. Rule for the calls: active = hit-call score of the fitted dose curve at least 0.9, where 1 is the maximum; inactive = score below 0.9.

Assay: ATG_TCF_b_cat_CIS: Attagene CIS-FACTORIAL HepG2 Assay for human T-Cell-Factor with beta-catenin (TCF/b-cat) (AID 2282965)
Details: HepG2 TCF/beta-catenin cis-reporter transcription, actives raise or lower the signal
Description: ATG_CIS is a cell-based, multiplexed-readout assay that uses HepG2, a human liver cell line, with measurements taken at 24 hours after chemical dosing in a 24-well plate.ATG_TCF_b_cat_CIS is one of 52 assay component(s) measured or calculated from the ATG_CIS assay. It is designed to make measurements of mRNA induction, a form of inducible reporter, as detected with fluorescence intensity signals by Reverse transcription polymerase chain reaction (RT-PCR) and Capillary electrophoresis technology.Data from the assay component ATG_TCF_b_cat_CIS was analyzed into 1 assay endpoint. This assay endpoint, ATG_TCF_b_cat_CIS, was analyzed with bidirectional fitting relative to DMSO as the negative control and baseline of activity. Using a type of inducible reporter, measures of mRNA for gain or loss-of-signal activity can be used to understand the reporter gene at the transcription factor-level as they relate to the gene TCF7 and TCF7L2 and LEF1 and TCF7L1. Furthermore, this assay endpoint can be referred to as a primary readout, because this assay has produced multiple assay endpoints where this one serves a reporter gene function. To generalize the intended target to other relatable targets, this assay endpoint is annotated to the dna binding intended target family, where the subfamily is HMG box protein.
Human liver HepG2 cells are transiently transfected with multiple reporter transcription units (MRTUs) in 6-well plates using FuGene 6 reagent (Roche; 3 ml FuGene/1 mg DNA). The MRTU constructs are regulated by a cis-regulating element (promoter). […] A major difference between the CIS and TRANS system is that in CIS activities of endogenous TFs are measured, whereas the TRANS assay evaluates changes in activities of exogenous, chimeric NR-Gal4 proteins. […] At the end of 24 hour incubation, total RNA was isolated using TriZol reagent (Invitrogen). The isolated RNA is then reverse-transcribed using oligo(dT) primer and Mo-MLV reverse transcriptase (Invitrogen) with DNAse I (Ambion) treatment for 30 min. The one-tenth of the produced cDNA was amplified by PCR using Taq DNA polymerase (Invitrogen) and two reporter sequence-specific primers. The PCR products were fluorescently labeled by primer extension with 6-arboxyfluorescein (6-FAM) 5'-labeled reporter sequence-specific primer (2 min at 95 C, 20 s at 68 C and 10 min at 72 C) and these products were digested with 5U of HpaI (New England Biolabs) for 2h at 37 C. The fragments were purified using Qiaquick PCR columns (Qiagen), analyzed on an ABI 3130xL genetic analyzer (Applied Biosystems) with peak positions identified by using a set of X-rhodamine (ROX)-labeled MapMarker1000 molecular weight standards (BioVentures). The raw capillary electrophoresis data was processed using Attagraph software (Attagene).

| SMILES | outcome | AC50 |
| --- | --- | --- |
| c1coc(CNc2ncnc3nc[nH]c23)c1 | inactive | – |
| [Na+] | inactive | – |
| CC(C)C(=O)c1ccccc1 | inactive | – |
| CCCCOCCOCCOCCO | inactive | – |
| CCn1cc(C(=O)O)c(=O)c2ccc(C)nc21 | inactive | – |
| CN(C)c1ccc(C=O)cc1 | inactive | – |
| CN(C)C(=O)Nc1ccccc1 | inactive | – |
| CC(C)Cc1ccc(C(C)C(=O)O)cc1 (stereo not given) | inactive | – |
| Nc1cc([N+](=O)[O-])ccc1C(=O)O | inactive | – |
| CCCCCCCCCC(=O)OCC | inactive | – |
| OCCN1CCOCC1 | inactive | – |
| CN(C)CCC=C1c2ccccc2CCc2ccccc21 | – | 22.1 µM (active) |
| CCc1cccc(O)c1 | inactive | – |
| CC12CCC(C1)C(C)(C)C2O (stereo not given) | inactive | – |
| COC(=O)c1ccc(C(=O)OC)cc1 | inactive | – |
| C[N+](C)(C)CCO | inactive | – |
| CN1CCc2cccc3c2[C@H]1Cc1ccc(O)c(O)c1-3 | inactive | – |
| CCCCCCCCOS(=O)(=O)O | inactive | – |
| CCOC(=O)CC(C)C | inactive | – |
| C=CCCCCCCCCC(=O)OCC | inactive | – |

| SMILES | outcome | AC50 |
| --- | --- | --- |
| CCO[Si](CC)(OCC)OCC | – | 173 µM (active) |
| [Cl][Dy]([Cl])[Cl] | inactive | – |
| CCCCCCCCOC(=O)c1ccc(O)cc1 | inactive | – |
| CCCC(O)C(CC)CO (stereo not given) | inactive | – |
| NC(=O)c1c(Cl)cccc1Cl | inactive | – |
| CCC(=O)OC/C=C(\C)CCC=C(C)C | inactive | – |
| C=C(C)C(N)=O | inactive | – |
| CCCCCC#CC(=O)OC | inactive | – |
| O=[N+]([O-])c1cc(N(CCO)CCO)ccc1NCCO | inactive | – |
| Nc1ccc(N)c([N+](=O)[O-])c1 | inactive | – |
| O=C1OC2(c3ccc(O)cc3Oc3cc(O)ccc32)c2ccccc21 | inactive | – |
| CCOC(=O)CCCCCCCCC(=O)OCC | inactive | – |
| CCCCCCCCCOS(=O)(=O)O | inactive | – |
| COc1ccccc1O | inactive | – |
| CCCCCC(=O)O[C@]1(C(C)=O)CC[C@H]2[C@@H]3CCC4=CC(=O)CC[C@]4(C)[C@H]3CC[C@@]21C | inactive | – |
| CC(=O)CC(=O)N(C)C | inactive | – |
| CCCCCCOc1ccc(O)cc1 | – | 20.5 µM (active) |
| CC(=O)c1ccc2ccccc2c1 | inactive | – |
| CCCc1ccc(O)cc1 | inactive | – |
| O=C1CCC(=O)N1 | inactive | – |
